Measured values taken from PubChem BioAssay AID1345085 (National Center for Advancing Translational Sciences (NCATS), 2018).
Results filed as inconclusive are left out. Unmarked numbers belong to inactive results. Activity calls are given as the source filed them. The call rests on the fitted dose curve; in most records, active means well fitted cell-killing curve with a large enough effect; inconclusive means small, poorly fitted or top-dose-only effect, or effect the other way; inactive means no such curve, though single readings can be large or run the other way.

Test system: C33A
Assay: Confirmatory qHTS for gynecologic anti-cancer compounds from libraries of approved drugs and bioactive compounds; further: nearly all actives have a fitted effect of over 55% in size
Conditions: gynecologic cancer cell panel viability, ATPlite luminescence, 48 h; series mostly up to 57.6 µM; activity change, negative = viability loss: at the top concentration
Procedure, shortened: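 ATP-based luminescent viability (ATPlite) after 48 h drug treatment at 37 °C, 5% CO2, across 57.5 uM–0.977 nM in 1:3 steps. Cells seeded at 1,000 per well 16 h beforehand; IC50 values computed, HEK 293T as selectivity control.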
On the % scale 0 is the no-effect control and ±100 the full control effect; potency means the concentration at half of the fitted maximal effect.

Compound | activity change, negative = viability loss | Potency
Cc1sc2c(c1C)C(c1ccc(Cl)cc1)=NC(CC(=O)OC(C)(C)C)c1nnc(C)n1-2 (stereo unspecified) | -10.4% | 
CCC(=O)O[C@H]1CC[C@H]2[C@@H]3CCC4=CC(=O)CC[C@]4(C)[C@H]3CC[C@]12C | 2.88% | 
CCN1CCN(C(=O)Cc2ccc(Nc3ncc(F)c(Nc4ccc(C(=O)Nc5ccccc5Cl)cc4)n3)cc2)CC1 | -12.3% | 
C/C=C(/C)C(=O)O[C@H]1C(C)=C2[C@H]([C@@H]1OC(=O)CCCCCCC)[C@@](C)(OC(C)=O)C[C@H](OC(=O)CCC)[C@@]1(O)[C@H]2OC(=O)[C@@]1(C)O |  | 21.7 µM (active)
CCNC(=O)C[C@@H]1N=C(c2ccc(Cl)cc2)c2cc(OC)ccc2-n2c(C)nnc21 | -5.6% | 
C[C@]12CC[C@H]3[C@@H](CCC4=CC(=O)CC[C@@H]43)[C@@H]1CC[C@@H]2OC(=O)CCc1ccccc1 | 8.47% | 
